# Assay results: ChEMBL document CHEMBL3988442, “University of Dundee, Small-Polar-MMV Screening Library” (2021)
# In all, about 48,000 compounds went through this assay and about 13,000 (27%) showed an effect of 50% or more. Some of the results follow.
# Tested on: Wolbachia pipientis
# Assay: Anti-Wolbachia Cell-Based Screen
# Format: functional
# Set-up: scale not given: in the data most compounds retested in dose-response had high values
# Details: 5 µM
row,Structure (SMILES),Percent Effect
1,O=C(Nc1cc(CSCCO)ccn1)c1ccc(Cl)o1,-51%
2,CCc1cnc(C)nc1NC(CC)c1ncnn1CC (stereo unspecified),9.184%
3,CC(C)c1nsc(N2CCc3sccc3C2)n1,-3.315%
4,O=C(O)C(F)(F)F.O=C(O)C(F)(F)F.c1ccc(CN2CCc3ncnc(C4CCOC4)c3CC2)nc1 (stereo unspecified),3.596%
5,CCN(C(=O)c1ccc(-c2ccccc2)nc1C)C1CC(=O)NC1=O (stereo unspecified),2.82%
6,O=C(c1cnccn1)N1CCN(Cc2cccnc2)c2ncccc2C1,97.13%
7,Cc1nc(CN2CCCC2c2[nH]ncc2C(=O)N(C)C)cs1 (stereo unspecified),135.6%
8,Cc1nc(CNC(=O)NC2CC(C)(C)OC2(C)C)sc1C (stereo unspecified),-0.2444%
9,Cc1ccccc1Oc1ncccc1CNS(C)(=O)=O,-1.022%
10,CCOc1cccc(CNCc2ccc(NC(=O)NC(C)C)cc2)c1,132%
11,CC(C)N(C)CCCNC(=O)c1cnn(C(C)C)c1C(F)(F)F,7.835%
12,CC1CCN(c2ccc(CNC(=O)NCCn3ccnc3)cn2)CC1,0.6283%
13,COc1cccc(CNCCc2cccc(C(N)=O)c2)c1,-2.153%
14,CC(CN(C)Cc1cccc(-n2cccn2)c1)C(F)(F)F (stereo unspecified),100.7%
15,CCN(CC)Cc1nnc2sc(-c3cc(C(C)C)[nH]n3)nn12,118.1%
16,Cc1cnn(CC2CN(Cc3nc4cccnc4[nH]3)CCO2)c1 (stereo unspecified),117.2%
17,CCc1nnc(C2Cc3ccccc3CN2Cc2cc(C)on2)o1 (stereo unspecified),6.832%
18,c1ccc2sc(N3CCCN(c4ncnc5c4CCNC5)CC3)nc2c1,-7.795%
19,NCCO[C@H]1C[C@@H](O)C12CCN(C(=O)COc1cccc(Cl)c1)CC2,-10.97%
20,O=C(NC(Cc1ccsc1)c1nccs1)C1CCOCC1 (stereo unspecified),-7.907%
21,NC(=O)C1CCN(C(=O)CCn2ccc3cc(Br)ccc32)CC1,25.85%
22,N#Cc1cccc(NC(=O)N[C@H](CO)c2ccccc2)c1,-16.24%

row,Structure (SMILES),Percent Effect
1,O=C(C[S+]([O-])Cc1csc(C2CCCC2)n1)NC1CCCC1 (stereo unspecified),-2.557%
2,Cc1nn(C)c(N(C)C)c1CNCc1cccc(OCCN(C)C)c1,-12.69%
3,CC(C)c1cc(NC(CCO)c2ccccc2)n2nccc2n1 (stereo unspecified),9.375%
4,O=C(NCc1ccccn1)N(Cc1ccc(F)cc1F)C1CC1,-2.472%
5,CCCN(C(=O)c1csnn1)C1CCCN(Cc2ccccc2)C1 (stereo unspecified),2.292%
6,Cc1cc(Cl)cc(C)c1CNC1CCN(CC(=O)N(C)C)CC1,-21.25%
7,O=C([C@H]1COC[C@H]2CN(CC3CC3)C[C@H]21)N1CCOCC1,21.74%
8,Cc1ccc(CN2CCCC3(COCCN(Cc4c[nH]nn4)C3)C2)o1.O=C(O)C(F)(F)F.O=C(O)C(F)(F)F (stereo unspecified),-14.33%
9,CC(C)Nc1cc(N2CCN(Cc3ccccc3)C(CCO)C2)ncn1 (stereo unspecified),10.47%
10,CC(C)c1ncc2c(n1)CN(Cc1nc(Cc3ccccc3)no1)CC2,-0.3417%
11,Cc1cnc(N2CCC3(CCCN(c4ncc(F)cn4)C3)C2)nc1 (stereo unspecified),103%
12,Cc1nn(C)c(C)c1C1CCCN1C(=O)c1ccc(Cl)o1 (stereo unspecified),-7.187%
13,O=C1NC2(CCN(C(=O)c3ccnnc3)CC2)CC1c1ccccc1 (stereo unspecified),95.48%
14,O=C(Nc1cc(F)ccc1OCC1CCCO1)c1ccc(O)nc1 (stereo unspecified),10.58%
15,Cn1cc(CN2CCO[C@H]3CN(Cc4ccco4)C[C@H]32)cn1,-13.96%
16,COc1ccccc1OCC(=O)N1C[C@@H]2CN(C)CCO[C@@H]2C1.O=C(O)C(F)(F)F,-10.13%
17,Cn1cnnc1C1CCCN(C(=O)c2cc(-c3ccccc3)on2)C1 (stereo unspecified),103.3%
18,CC(CCN1CCn2nc(CNC(=O)N(C)C)cc2C1)c1ccccc1 (stereo unspecified),-9.419%
19,Fc1cccc(-c2nc(CN3CCCCC3Cn3cncn3)co2)c1 (stereo unspecified),-6.024%
20,CC(=O)N1CCC(NCc2cccnc2N(C)Cc2ccccc2)CC1,-20.17%
21,CC(C#N)CN(C)C(=O)CCNC(=O)C(C)(C)C (stereo unspecified),107.7%
22,Fc1ccc(CN2CCC(c3n[nH]c4nccnc34)CC2)cc1F,-10.9%

row,Structure (SMILES),Percent Effect
1,O=C(O)C(F)(F)F.O=C(c1ccco1)N1CCOC2(COCCN(c3ncccn3)C2)C1 (stereo unspecified),-16.99%
2,CC(C)Cc1cc(CC2(NCc3ccco3)COC2)no1,-14.13%
3,CC(C)CN1CCCn2nc(CNC(=O)CCCc3cn[nH]c3)cc2C1,-2.664%
4,CS(=O)(=O)N1C[C@H]2CCC[C@@]2(COCC2CCOCC2)C1,-10.38%
5,Cc1nc2n(n1)CC(NCc1nc3ccccc3o1)CC2 (stereo unspecified),12.54%
6,Cc1nonc1CN(C)Cc1nc(-c2ccccc2Cl)oc1C,-14.91%
7,CCOCCNCc1cc(O)c2cc(C)ccc2n1,-3.741%
8,COCCCN(Cc1cnc(-c2ccccn2)nc1)C1CCN(C)CC1,120.4%
9,CCc1c(C)nc2cc(C3CCN(Cc4ccncc4C)C3)nn2c1O (stereo unspecified),81.51%
10,Cc1ccc(N2CCO[C@H]3[C@H](OCC(=O)N4CCCC4)CC[C@@H]32)cc1.O=C(O)C(F)(F)F,-12.38%
11,O=C(NCCNc1ccc(Br)cn1)c1ccc(O)cc1,-11.29%
12,CCN(CC)C(CNC(=O)c1c(C)noc1C(C)C)c1ccsc1 (stereo unspecified),108.9%
13,O=C(Cc1cccnc1)N1CCC(OCc2ccccc2)CC1,5.712%
14,Cc1cccnc1N1CCN(Cc2cc(O)c3cccc(F)c3n2)CC1,-4.875%
15,Cc1cc(=O)n(C)cc1NC(=O)CC1CCC1,-11.35%
16,COc1ccc(CN2Cc3cn(C)nc3C(COCC3CC3)C2)cc1 (stereo unspecified),10.23%
17,COc1cccc2c1OCC(C(=O)N(Cc1ccncc1)CC(C)C)C2 (stereo unspecified),-1.678%
18,Cc1ccc(N(C)[C@@H]2CC[C@@H]3CN(C(=O)CC4CCOCC4)C[C@@H]32)nn1,152.8%
19,COc1cccc(OCC(=O)NS(=O)(=O)c2ccc(Br)s2)c1,93.04%
20,CO[C@H]1CCN(C(=O)c2ccc3oc(C)cc3c2)C[C@@]12CCCO2,93.08%
21,O=C(O)C(F)(F)F.O=C(c1ccncc1)N1CCC2(CC1)C(=O)Nc1ccccc12,-18.03%
22,CCCc1cc(NCc2noc(COC)n2)n2nccc2n1,6.33%
